Compounds with a hit are over-represented: about 3.5% of the library has one in this group of screens.
TEAD-YAP inh: TEAD-YAP interaction inhibition. AID 1259422. inhibition, % at 9.12 µM. hit rate 1.4% among 640,000. HEK-TIYL cells, TEAD-Gal4/YAP UAS-luciferase luminescence; in the data active = inhibition above about 32%;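 also: 0% = median of test compound wells and 100% = reference inhibitor wells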
MITF primary: human MITF inhibition, primary screen; O75030; AlphaScreen MITF homodimerization, bead proximity signal; inhibition, % at 2.6 µM; hit rate 0.91% among 650,000; in the data active = inhibition above about 50%;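 also: 0% = vehicle wells with protein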
FBW7 activator: activators of human E3 ligase FBW7; Q969H0; AlphaScreen FBW7–phospho-cyclin E peptide binding, activator screen; normalized activity (activation), % at 26.1 µM; hit rate 0.13% among 650,000; in the data active = normalized activity above about 1.9%;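 also: purified mutant Fbw7 with reduced substrate affinity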
Target sequence (Q969H0 whole entry, looked up): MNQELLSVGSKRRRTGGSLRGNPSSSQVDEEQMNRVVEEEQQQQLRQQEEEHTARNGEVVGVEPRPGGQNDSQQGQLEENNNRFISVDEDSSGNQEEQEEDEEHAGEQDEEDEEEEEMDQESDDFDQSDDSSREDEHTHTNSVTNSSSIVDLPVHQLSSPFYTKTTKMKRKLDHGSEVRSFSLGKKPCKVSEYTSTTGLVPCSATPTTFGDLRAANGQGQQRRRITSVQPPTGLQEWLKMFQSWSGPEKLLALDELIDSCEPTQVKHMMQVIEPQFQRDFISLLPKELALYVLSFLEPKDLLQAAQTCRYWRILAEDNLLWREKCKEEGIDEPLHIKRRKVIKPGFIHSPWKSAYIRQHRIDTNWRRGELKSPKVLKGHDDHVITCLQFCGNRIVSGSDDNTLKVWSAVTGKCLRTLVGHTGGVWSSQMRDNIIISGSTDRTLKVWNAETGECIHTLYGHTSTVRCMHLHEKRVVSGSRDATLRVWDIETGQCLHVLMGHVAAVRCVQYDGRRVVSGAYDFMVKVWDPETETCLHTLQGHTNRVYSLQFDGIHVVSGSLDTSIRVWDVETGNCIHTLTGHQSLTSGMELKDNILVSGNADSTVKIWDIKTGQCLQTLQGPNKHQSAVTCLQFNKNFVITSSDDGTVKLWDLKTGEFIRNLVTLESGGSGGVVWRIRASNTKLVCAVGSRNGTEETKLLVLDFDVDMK
GPR151 activ: activators of human GPR151. Q8TDV0. activation, % at 11.2 µM. PathHunter beta-arrestin GPR151 cells, luminescence. AID 1508602. hit rate 1% among 650,000; in the data active = activation above about 4.9%;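 also: 0% = median of compound wells and 100% = cells with positive control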
The depositor's hits bear a star.

SMILES	TEAD-YAP inh	MITF primary	FBW7 activator	GPR151 activ
Clc1ccc(Nc2nccn3c(-c4ccoc4)cnc23)cc1	40*	12	-1	-3
O=[N+]([O-])c1cccc(CN2CCC(N3CCCC3)CC2)c1	2	14	0	1
O=c1nc(N/N=C/c2c[nH]c3ccccc23)cn[nH]1	58*	-7	0	-5
O=C1NC(=S)N(Cc2ccco2)C(=O)/C1=C\N1CCOCC1	-6	75*	0	-1
CN(C)S(=O)(=O)N1CCC(Oc2ccc(C(=O)NC3CCCCC3)cc2)CC1	-14	-1	0	-1
CCOc1ccccc1-n1c(SCC(N)=O)nnc1-c1ccc(O)cc1	2	11	1	-1
COc1ccc2[nH]cc(CCNC(=O)c3ccc([N+](=O)[O-])cc3Cl)c2c1	9	3	0	0
O=C(CSc1ccc2nnc(-c3cccs3)n2n1)Nc1cccc([N+](=O)[O-])c1	0	1	0	0
O=c1cc(-c2ccc(O)c(O)c2)oc2cc(O)c(C3OC(CO)C(O)C(O)C3O)c(O)c12 (stereo not given)	3	74*	0	-1
Cc1cc(C)c(NC(=O)CC2Sc3ccccc3NC2=O)c(Cl)c1 (stereo not given)	37*	8	0	1
Cc1ccccc1C(=O)N/C(=C/c1ccc(Cl)cc1)C(=O)O	10	-16	0	-1
O=C(N/N=C/c1cccc(Br)c1)C(=O)Nc1cccc(C(=O)O)c1	0	2	0	0
O=C1CC(N2CCN(c3ccc(F)cc3)CC2)C(=O)N1 (stereo not given)	-1	0	0	-1
COc1cc(NC(=O)c2cccc(-n3ncc4cc(Nc5ccccc5F)ccc43)c2)cc(OC)c1OC	33*	-6	0	0
c1ccc(-c2cn3c(ccc4ccccc43)n2)cc1	85*	3	0	-5
COc1cc(Nc2cc(C)nc(Nc3ccccc3)n2)cc(OC)c1OC	47*	2	0	1
COC(=O)c1cnn2c(C)c(Cc3ccc(C)cc3)c(C)nc12	43*	5	0	1
NC(=O)COC(=O)c1cc(Cl)cc(Cl)c1N	0	-1	0	-1
O=C(Nc1ccc2sccc2c1)c1ccc2c(c1)OCO2	72*	-8	0	-7
CN(C)/C=N/c1ncc(C(=O)c2ccccc2)s1	-45	4	0	-2
CCOc1ccc(C2(O)C[N+]3=C(SCCC3)N2Cc2ccccc2)cc1 (stereo not given)	3	3	0	1
COc1cccc(CC(=O)NCCCNc2nc3cc4c(cc3cc2C#N)OCO4)c1	61*	2	1	-2
Cc1ccccc1NC(=O)COc1ccc(Br)cc1C=O	45*	10	0	0
CCCNc1nc(N2CCN(c3ccccn3)CC2)nc2c1ncn2-c1ccccc1	40*	0	0	-1
COc1cc(-c2nc3ccc(C(=O)NCCc4ccc(C)cc4)cc3nc2-c2cc(OC)c(OC)c(OC)c2)cc(OC)c1OC	38*	22	1	1
SMILES	TEAD-YAP inh	MITF primary	FBW7 activator	GPR151 activ
CCSc1nc2sccn2c(=O)c1C(=O)N(C)CC(=O)N(C)C	4	9	0	-1
O=S(=O)(NCc1ccncc1)c1cccc(Cl)c1Cl	35*	17	0	-1
CNC(=O)c1ccccc1Nc1cc(NC(=O)Cc2ccc(OC)cc2)ncc1C(F)(F)F	84*	4	0	2
COc1cccc(/C=N/Nc2cccc3cccnc23)c1	44*	15	0	-4
Nc1ccc(-c2cn3c4c(sc3n2)CCCC4)cc1	27	-9	0	0
O=C(NC1CC1)c1ccc(-c2nc(NCc3ccccc3)c3ncn(-c4ccccc4)c3n2)cc1	2	-7	0	2
COc1cc(C(=O)/C=C/Nc2ccc(Br)cc2)cc(OC)c1OC	38*	-2	0	0
CCSC1=C(C#N)C(c2ccccc2Cl)C(C(=O)Nc2ccccc2C)=C(C)N1 (stereo not given)	-4	5	0	0
CC1CN(c2ncnc3c2cnn3-c2ccc(F)cc2)CC(C)O1 (stereo not given)	-47	1	0	0
Fc1ccc(-c2cnc(N3CCC4(CC3)OCCO4)nc2)cc1	43*	9	0	-11
COc1ccc(Cl)cc1NC(=O)CCn1nc(C)c(C)c1C	-15	4	0	0
COc1ccccc1NC(=O)CSc1ccc(-c2nc3ccccc3[nH]2)cn1	-4	-1	0	-4
COc1ccc(-c2nc(NCCO)c3ncn(-c4ccccc4)c3n2)cn1	73*	7	0	-1
CCN(CC)C(=O)c1oc2ccc(S(=O)(=O)N3CC(C)CC(C)C3)cc2c1C (stereo not given)	40*	7	0	0
CC1=NN(c2nc3ccccc3[nH]2)C(=O)C1CCC(C)C (stereo not given)	73*	31	-1	-2
COc1ccc2nc(NC(=O)c3sc4nc(C)cc(C)c4c3N)sc2c1	35*	4	1	1
COc1ccccc1C1C2CN(Cc3ccccc3)CC=C2C(C#N)=C(N)C1(C#N)C#N (stereo not given)	7	4	1.9*	0
CC(C)(C)P(=NC(=S)NCCCO)(N1CCCCCC1)N1CCCCCC1	73*	16	0	1
Cc1ccc(NS(=O)(=O)c2ccc(F)cc2)cc1C	-13	-3	0	-1
COc1ccc(C(=O)Nc2ccc(F)c([N+](=O)[O-])c2)cc1Br	14	14	0	1
Oc1ccc(/C=N/Nc2nnc3c(n2)[nH]c2ccccc23)c(O)c1O	-10	111*	-1	0
CC(=O)N1CCOc2cc(S(=O)(=O)N3CCCCCC3)c(C)cc21	-8	6	0	0
CCC(=O)Oc1ccc(C(=O)Nc2ccc(C)cc2Br)cc1	50*	-2	0	0
COc1ccc(CNc2nc(-c3cccnc3)nn2C(=O)c2ccc([N+](=O)[O-])cc2)cc1	7	3	0	0
O=C(c1n[nH]c(=O)c2ccccc12)N1CCN(c2cccc(Cl)c2)CC1	55*	-5	0	0
SMILES	TEAD-YAP inh	MITF primary	FBW7 activator	GPR151 activ
Cc1ccc(/C=C2\C(=O)NC(=O)N(c3ccc(F)cc3)C2=O)o1	2	0	0	1
COc1ccc(C2=NN(C(=O)c3cc(OC)c(OC)c(OC)c3)C(c3cccc([N+](=O)[O-])c3)C2)cc1OC (stereo not given)	37*	-1	0	0
Cc1ccc(CNC(=O)[C@@H]2CCC(=O)N2Cc2ccco2)cc1	6	19	0	-1
O=C(N/C(=C/c1ccccc1O)C(=O)N1CCCCC1)c1ccccc1	74*	-12	1	-6
c1cc(Cn2cccn2)cc(Nc2nccc(-c3cncc(N4CCOCC4)c3)n2)c1	79*	21	0	-2
Cc1ccc(OCCN2CCNCC2)c([N+](=O)[O-])c1	-20	50	0	0
CN1CCN(C/C=C/c2ccc(N(C)C)cc2)CC1	6	68*	0	0
COc1cc(Nc2cc(N3CCN(c4ccccn4)CC3)ncn2)cc(OC)c1OC	-13	-9	0	-1
CCOCc1cc(CN2CCCCC2)c(O)c2ncccc12	27	103*	-1	-1
